From the supplement of paper PMC10849652 come the findings set out here.

Targets with a hit are over-represented here; the source holds about 8,800 in all. About 0.5% of all pairs of compound and target were hits. A number with no mark means an inactive call.

Assay in all cases: log2 fold change, soluble protein after heating vs DMSO (PISA); higher = thermal stabilisation; K562 lysate, 10 uM; active = over 0.2 and 3.5 SD of the protein, either way, in both replicates (recomputed)
Compound in one assay: CS(=O)(=O)CCNCc1ccc(-c2ccc3ncnc(Nc4ccc(OCc5cccc(F)c5)c(Cl)c4)c3c2)o1 [lapatinib]
The method, boiled down: (§1)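 The values are log-two fold changes in thermal stability compared with solvent controls and come from duplicates. They were obtained by TMTpro 16plex LC-MS/MS, with channel sums equalised, on the supernatant after 21,000xg for 90 min. That supernatant came from crude K562 extract at 1 mg/mL protein treated with 10 μM compound for 30 min, heated for 3 min across 48°C-58°C, pooled and brought to 0.5% NP-40 at 4°C.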

Compound in another assay: CS(=O)(=O)N1CCN(Cc2cc3nc(-c4cccc5[nH]ncc45)nc(N4CCOCC4)c3s2)CC1 [pictilisib]
The method, boiled down: as §1

Compound in another assay: C[C@@H](Oc1cc(-c2cnn(C3CCNCC3)c2)cnc1N)c1c(Cl)ccc(F)c1Cl [crizotinib]
The method, boiled down: as §1

Compound in assay [1]: C[C@H](C1=CC=C(C=C1)C(=O)NC2=C3C=CNC3=NC=C2)N
A digest of the protocol:
as §1

Compound in another assay: C[C@H](Nc1ncnc2nc[nH]c12)c1cc2cccc(Cl)c2c(=O)n1-c1ccccc1 [duvelisib]
A digest of the protocol: as §1

Compound in another assay: Cc1cc(Nc2cc(CN3CCOCC3)c3nc(C)c(Cc4ccc(Cl)cc4F)n3n2)n[nH]1 [gandotinib]
A digest of the protocol:
as §1

Compound in another assay: Cc1cc(Nc2cc(N3CCN(C)CC3)nc(Sc3ccc(NC(=O)C4CC4)cc3)n2)n[nH]1 [tozasertib]
A digest of the protocol: as §1

Compound in the next assay: Cc1ccc(-n2nc(C(C)(C)C)cc2NC(=O)Nc2ccc(OCCN3CCOCC3)c3ccccc23)cc1 [doramapimod]
A digest of the protocol: as §1

Compound in the next assay: Cc1ccc(NC(=O)c2ccc(CN3CC[C@H](N(C)C)C3)c(C(F)(F)F)c2)cc1Nc1nccc(-c2cncnc2)n1 [bafetinib]
A digest of the protocol: as §1

Compound in assay [2]: Cc1cccc(CC(=O)N2CCc3c2ccc(-c2cn(C)c4ncnc(N)c24)c3F)n1
A digest of the protocol:
as §1

Chain of UniProt Q9BTT0 (Q9BTT0 whole entry, looked up): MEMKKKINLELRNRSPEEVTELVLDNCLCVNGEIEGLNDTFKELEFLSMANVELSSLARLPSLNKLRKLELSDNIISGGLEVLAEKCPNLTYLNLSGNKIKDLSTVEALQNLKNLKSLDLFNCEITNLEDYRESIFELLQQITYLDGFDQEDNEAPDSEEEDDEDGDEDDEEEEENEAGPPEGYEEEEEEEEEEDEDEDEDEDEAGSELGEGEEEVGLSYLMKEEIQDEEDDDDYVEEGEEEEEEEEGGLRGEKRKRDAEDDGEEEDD
Chain of UniProt Q9BVK2 (Q9BVK2 whole entry, looked up): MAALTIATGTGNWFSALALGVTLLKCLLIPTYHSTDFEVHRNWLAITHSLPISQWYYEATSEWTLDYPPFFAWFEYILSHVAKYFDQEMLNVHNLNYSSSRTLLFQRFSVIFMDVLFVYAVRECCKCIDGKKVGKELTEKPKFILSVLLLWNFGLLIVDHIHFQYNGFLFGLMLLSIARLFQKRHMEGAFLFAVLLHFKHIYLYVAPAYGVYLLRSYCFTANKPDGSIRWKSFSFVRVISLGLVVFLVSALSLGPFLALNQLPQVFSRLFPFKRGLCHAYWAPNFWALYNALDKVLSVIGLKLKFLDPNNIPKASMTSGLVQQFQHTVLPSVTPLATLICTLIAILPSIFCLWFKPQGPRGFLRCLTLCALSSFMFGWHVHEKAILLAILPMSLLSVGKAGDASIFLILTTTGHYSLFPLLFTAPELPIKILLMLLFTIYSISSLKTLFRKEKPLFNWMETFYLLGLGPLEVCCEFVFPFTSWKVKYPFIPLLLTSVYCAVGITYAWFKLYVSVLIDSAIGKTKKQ
Chain of UniProt O14727 (O14727 whole entry, looked up): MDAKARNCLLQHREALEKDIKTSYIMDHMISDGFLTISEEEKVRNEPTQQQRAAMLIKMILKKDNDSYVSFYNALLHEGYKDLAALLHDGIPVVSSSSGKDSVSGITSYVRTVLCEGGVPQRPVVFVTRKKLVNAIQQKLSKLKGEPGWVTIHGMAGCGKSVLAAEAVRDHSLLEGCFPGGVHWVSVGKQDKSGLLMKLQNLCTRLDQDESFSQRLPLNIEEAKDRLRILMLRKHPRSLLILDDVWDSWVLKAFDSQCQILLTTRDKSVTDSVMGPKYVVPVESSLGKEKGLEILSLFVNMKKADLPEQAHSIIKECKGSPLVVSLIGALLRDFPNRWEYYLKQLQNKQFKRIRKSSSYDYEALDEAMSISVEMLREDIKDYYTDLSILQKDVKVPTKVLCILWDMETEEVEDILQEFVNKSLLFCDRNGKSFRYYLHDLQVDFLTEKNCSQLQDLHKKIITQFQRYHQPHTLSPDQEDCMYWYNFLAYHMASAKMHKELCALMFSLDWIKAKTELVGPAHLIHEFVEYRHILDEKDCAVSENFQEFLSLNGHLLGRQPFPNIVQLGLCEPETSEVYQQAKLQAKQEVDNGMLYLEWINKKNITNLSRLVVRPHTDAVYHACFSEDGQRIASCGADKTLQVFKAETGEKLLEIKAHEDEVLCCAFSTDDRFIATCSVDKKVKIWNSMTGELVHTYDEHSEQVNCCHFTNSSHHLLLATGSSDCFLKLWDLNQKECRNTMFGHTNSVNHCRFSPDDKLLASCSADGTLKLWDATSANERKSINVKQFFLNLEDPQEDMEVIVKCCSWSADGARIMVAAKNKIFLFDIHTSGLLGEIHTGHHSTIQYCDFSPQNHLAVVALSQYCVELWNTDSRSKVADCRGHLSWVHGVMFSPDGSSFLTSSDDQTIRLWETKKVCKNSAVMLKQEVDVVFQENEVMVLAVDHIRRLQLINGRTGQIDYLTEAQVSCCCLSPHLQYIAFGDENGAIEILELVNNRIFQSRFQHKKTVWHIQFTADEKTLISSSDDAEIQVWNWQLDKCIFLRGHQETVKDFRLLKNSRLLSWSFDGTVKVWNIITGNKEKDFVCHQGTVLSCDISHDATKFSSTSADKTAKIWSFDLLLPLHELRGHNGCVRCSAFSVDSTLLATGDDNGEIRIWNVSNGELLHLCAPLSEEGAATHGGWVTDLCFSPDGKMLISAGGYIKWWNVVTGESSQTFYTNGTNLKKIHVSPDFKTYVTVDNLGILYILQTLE
Chain of UniProt P09110 (P09110 whole entry, looked up): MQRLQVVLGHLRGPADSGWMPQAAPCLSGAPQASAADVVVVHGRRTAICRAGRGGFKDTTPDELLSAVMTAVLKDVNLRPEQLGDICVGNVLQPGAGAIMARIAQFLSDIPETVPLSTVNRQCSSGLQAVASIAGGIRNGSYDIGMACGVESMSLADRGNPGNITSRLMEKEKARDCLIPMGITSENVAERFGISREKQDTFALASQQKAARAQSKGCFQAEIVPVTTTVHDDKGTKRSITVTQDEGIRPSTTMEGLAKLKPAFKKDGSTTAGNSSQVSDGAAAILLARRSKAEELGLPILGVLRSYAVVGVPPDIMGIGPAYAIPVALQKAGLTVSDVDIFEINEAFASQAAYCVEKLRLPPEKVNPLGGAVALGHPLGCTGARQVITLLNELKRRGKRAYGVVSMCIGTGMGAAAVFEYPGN
Chain of UniProt P42331 (P42331 whole entry, looked up): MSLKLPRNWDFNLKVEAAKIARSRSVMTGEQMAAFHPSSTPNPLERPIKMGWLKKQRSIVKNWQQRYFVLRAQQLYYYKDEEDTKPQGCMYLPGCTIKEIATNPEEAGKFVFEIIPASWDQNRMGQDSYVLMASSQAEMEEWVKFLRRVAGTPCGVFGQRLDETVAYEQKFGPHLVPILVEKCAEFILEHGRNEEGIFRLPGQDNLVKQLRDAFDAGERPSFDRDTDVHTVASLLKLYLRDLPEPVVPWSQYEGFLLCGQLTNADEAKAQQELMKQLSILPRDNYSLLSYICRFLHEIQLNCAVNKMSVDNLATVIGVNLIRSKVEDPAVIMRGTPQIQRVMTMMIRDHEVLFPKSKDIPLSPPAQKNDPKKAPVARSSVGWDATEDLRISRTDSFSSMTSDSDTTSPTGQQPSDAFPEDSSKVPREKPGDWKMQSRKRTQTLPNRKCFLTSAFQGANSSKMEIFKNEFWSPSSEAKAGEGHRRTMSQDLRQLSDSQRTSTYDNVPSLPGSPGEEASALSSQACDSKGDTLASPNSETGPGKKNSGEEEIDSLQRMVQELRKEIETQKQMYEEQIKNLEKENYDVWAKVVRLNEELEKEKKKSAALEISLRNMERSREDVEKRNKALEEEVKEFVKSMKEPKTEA
Chain of UniProt Q9Y303 (Q9Y303 whole entry, looked up): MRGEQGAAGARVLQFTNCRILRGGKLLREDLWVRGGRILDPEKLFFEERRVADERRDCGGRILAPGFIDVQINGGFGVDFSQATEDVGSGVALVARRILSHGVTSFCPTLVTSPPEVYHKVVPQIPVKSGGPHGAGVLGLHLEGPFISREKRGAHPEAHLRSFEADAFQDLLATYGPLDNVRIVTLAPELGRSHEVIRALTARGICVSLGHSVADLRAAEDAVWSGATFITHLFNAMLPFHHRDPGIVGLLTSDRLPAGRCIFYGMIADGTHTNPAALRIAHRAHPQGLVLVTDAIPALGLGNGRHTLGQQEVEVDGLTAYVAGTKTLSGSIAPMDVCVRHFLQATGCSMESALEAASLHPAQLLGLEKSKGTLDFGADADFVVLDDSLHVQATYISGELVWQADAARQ
Chain of UniProt P39687 (P39687 whole entry, looked up): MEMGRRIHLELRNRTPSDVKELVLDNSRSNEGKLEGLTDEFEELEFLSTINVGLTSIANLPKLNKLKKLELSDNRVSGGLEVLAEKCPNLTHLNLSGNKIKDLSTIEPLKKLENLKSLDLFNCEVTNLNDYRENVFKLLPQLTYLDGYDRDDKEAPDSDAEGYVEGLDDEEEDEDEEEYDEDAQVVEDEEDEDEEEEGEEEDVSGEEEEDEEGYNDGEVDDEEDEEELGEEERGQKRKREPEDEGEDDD
Chain of UniProt Q9UG63 (Q9UG63 whole entry, looked up): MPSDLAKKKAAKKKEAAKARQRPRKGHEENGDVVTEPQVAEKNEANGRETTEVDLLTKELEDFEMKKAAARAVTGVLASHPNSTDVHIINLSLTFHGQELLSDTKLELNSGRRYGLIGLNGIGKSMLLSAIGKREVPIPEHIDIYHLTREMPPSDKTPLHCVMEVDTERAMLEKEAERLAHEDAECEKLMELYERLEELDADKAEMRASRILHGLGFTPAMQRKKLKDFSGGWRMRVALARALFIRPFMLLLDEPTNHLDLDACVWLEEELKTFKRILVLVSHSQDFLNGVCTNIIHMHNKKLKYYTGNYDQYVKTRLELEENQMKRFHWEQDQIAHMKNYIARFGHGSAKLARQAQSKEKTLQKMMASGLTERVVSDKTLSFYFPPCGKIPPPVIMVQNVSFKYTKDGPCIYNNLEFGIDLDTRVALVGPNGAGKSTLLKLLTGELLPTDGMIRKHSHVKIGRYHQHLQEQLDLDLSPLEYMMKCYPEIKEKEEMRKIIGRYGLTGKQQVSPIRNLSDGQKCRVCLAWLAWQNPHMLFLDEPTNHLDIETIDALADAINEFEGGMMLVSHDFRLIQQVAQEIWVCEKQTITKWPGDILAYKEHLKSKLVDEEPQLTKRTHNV
Chain of UniProt O43865 (O43865 whole entry, looked up): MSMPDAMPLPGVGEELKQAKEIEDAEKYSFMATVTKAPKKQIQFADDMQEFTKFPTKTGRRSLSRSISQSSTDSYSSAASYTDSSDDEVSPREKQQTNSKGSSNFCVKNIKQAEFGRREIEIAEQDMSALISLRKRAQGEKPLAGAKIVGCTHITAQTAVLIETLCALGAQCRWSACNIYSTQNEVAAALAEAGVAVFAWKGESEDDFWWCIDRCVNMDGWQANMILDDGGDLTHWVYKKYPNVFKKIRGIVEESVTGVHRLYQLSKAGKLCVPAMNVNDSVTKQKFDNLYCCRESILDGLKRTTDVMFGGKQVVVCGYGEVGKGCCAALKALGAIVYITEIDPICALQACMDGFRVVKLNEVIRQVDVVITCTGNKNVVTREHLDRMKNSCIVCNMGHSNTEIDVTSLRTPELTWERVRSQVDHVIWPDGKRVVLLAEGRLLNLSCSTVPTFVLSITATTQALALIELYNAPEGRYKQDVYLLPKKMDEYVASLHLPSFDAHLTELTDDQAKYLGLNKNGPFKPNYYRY

In the case of AHCYL1 (UniProt O43865), the log2 fold change in the assay with lapatinib was -0.001; with pictilisib it was 0.008; with crizotinib, -0.028; in [1] it was -0.012; with duvelisib, 0.043; with gandotinib, -0.067. Besides, the log2 fold change with tozasertib was -0.031; with doramapimod, 0.013; with bafetinib, -0.047; in [2], 0.001.
For ABHD13 (UniProt Q7L211), the log2 fold change with lapatinib is -0.059; in the assay with pictilisib, 0.049; with crizotinib, 0.197; in [1], -0.593 (active); in the assay with duvelisib, 0; with gandotinib, 0.193. The log2 fold change is -0.044 in the assay with tozasertib, -0.104 with doramapimod, -0.197 in the assay with bafetinib and 0.184 in [2].
With AKR1B1 (UniProt P15121), the log2 fold change is -0.009 with lapatinib; 0.006 with pictilisib; 0.065 in the assay with crizotinib; -0.102 in [1]; -0.006 with duvelisib; 0.037 with gandotinib. For the same target, the log2 fold change is -0.014 with tozasertib, -0.022 with doramapimod, 0.011 with bafetinib and 0.006 in [2].
In the case of AMDHD2 isoform 3 (UniProt Q9Y303), the log2 fold change in the assay with lapatinib is 0.014; with pictilisib, -0.081; with crizotinib, 0.025; in assay [1] it was 0.006; with duvelisib, -0.043; in the assay with gandotinib it was 0.008. Moreover, the log2 fold change in the assay with tozasertib was -0.013; with doramapimod, 0.003; with bafetinib it was 0.093; in [2], 0.009.
Consider AARS2 (UniProt Q5JTZ9), for which the log2 fold change with lapatinib was 0.007; in the assay with pictilisib, 0.01; with crizotinib it was -0.046; in [1], 0.072; in the assay with duvelisib it was 0.012; with gandotinib, -0.121. The log2 fold change with tozasertib is 0.039; in the assay with doramapimod, 0.034; with bafetinib it was -0.041; in [2], 0.019.
Consider ANP32E (UniProt Q9BTT0), for which the log2 fold change in the assay with lapatinib is -0.026; with pictilisib, 0.003; with crizotinib, 0.007; in assay [1] it was -0.017; with duvelisib, 0.015; with gandotinib, 0.013. The log2 fold change in the assay with tozasertib is 0.041; with doramapimod it was -0.017; with bafetinib it was -0.003; in assay [2], -0.032.
Turning to ABCF2 isoform 2 (UniProt Q9UG63), the log2 fold change with lapatinib is -0.038; with pictilisib, -0.005; with crizotinib, -0.011; in assay [1], -0.001; with duvelisib, 0.021; with gandotinib it was -0.097. Further, the log2 fold change with tozasertib is 0.057; in the assay with doramapimod it was -0.002; with bafetinib it was -0.025; in assay [2], -0.024.
Turning to ANP32A (UniProt P39687), the log2 fold change is 0.068 with lapatinib; -0.001 with pictilisib; 0 with crizotinib; -0.063 in [1]; -0.003 with duvelisib; 0.065 with gandotinib. Besides, the log2 fold change in the assay with tozasertib was 0.014; with doramapimod it was 0.096; in the assay with bafetinib it was 0.126; in assay [2] it was 0.
For the target ADAMTS5 (UniProt Q9UNA0), the log2 fold change is -0.102 with lapatinib; -0.015 with pictilisib; -0.139 with crizotinib; -0.843 (active) in [1]; -0.004 in the assay with duvelisib; 0.332 in the assay with gandotinib. Also, the log2 fold change in the assay with tozasertib is 0.011; in the assay with doramapimod it was 0.04; with bafetinib it was -0.211; in [2], 0.33.
On to ACAA1 (UniProt P09110), for which the log2 fold change with lapatinib is 0.017; in the assay with pictilisib, -0.005; in the assay with crizotinib, 0.014; in [1] it was -0.015; in the assay with duvelisib, -0.014; in the assay with gandotinib, 0.056. Further, the log2 fold change with tozasertib is -0.043; with doramapimod, -0.001; in the assay with bafetinib, 0.045; in assay [2] it was -0.011.
AK1 (UniProt P00568): the log2 fold change in the assay with lapatinib was -0.027; with pictilisib it was -0.011; with crizotinib it was 0.091; in assay [1], 0.285 (active); with duvelisib, -0.001; with gandotinib, -0.118. Moreover, the log2 fold change with tozasertib is 0.023; with doramapimod it was -0.037; in the assay with bafetinib, 0.06; in assay [2], -0.189.
Take APAF1 (UniProt O14727): the log2 fold change with lapatinib is 0.022; with pictilisib, -0.068; with crizotinib, -0.09; in assay [1] it was -0.015; with duvelisib, -0.011; in the assay with gandotinib, -0.058. Moreover, the log2 fold change with tozasertib is -0.025; with doramapimod it was 0.05; with bafetinib, 0.02; in [2], 0.061.
On to ARHGAP25 isoform 4 (UniProt P42331), for which the log2 fold change with lapatinib was 0.011; with pictilisib it was -0.024; with crizotinib, -0.053; in [1], -0.011; with duvelisib, 0.008; with gandotinib, -0.024. The log2 fold change is -0.006 in the assay with tozasertib, -0.005 with doramapimod, -0.075 with bafetinib and 0.081 in assay [2].
On to ALG8 (UniProt Q9BVK2), for which the log2 fold change in the assay with lapatinib is -0.043; with pictilisib it was -0.043; in the assay with crizotinib, 0.017; in [1], -0.211; with duvelisib, -0.013; in the assay with gandotinib it was 0. Moreover, the log2 fold change is 0.116 with tozasertib, -0.06 with doramapimod, -0.08 in the assay with bafetinib and 0.087 in assay [2].
With ANKRD30A (UniProt Q9BXX3), the log2 fold change with lapatinib is -0.228; with pictilisib, 0.028; with crizotinib, 0.128; in assay [1], -0.155; with duvelisib, -0.038; with gandotinib it was 1.59 (active). Moreover, the log2 fold change was 0.281 in the assay with tozasertib, -0.068 with doramapimod, 0.069 in the assay with bafetinib and 0.918 in assay [2].
